The subject of this experiment is HL-60(TB) leukemia. The experiment is described as follows: NCI-60 one-dose screen, 48 h (100 = growth as untreated, 0 = no growth, -100 = all killed). The conditions noted are these: 10 µM unless noted.

This is part of a sample that, as a whole, favours compounds with a hit. Of some 83,000 tested, about 20% had one in any assay.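 Compound tested at a single concentration for 48 hours in 96-well plates; a percent growth value below 10 was scored as active.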 Unmarked numbers belong to inactive results. Activity calls are given as the source filed them.

Take `CC(=O)Nc1ccccc1-c1nc2ccccc2s1`: the growth is 99.5%.

Consider `CCCC(=O)NC(c1cccnc1)c1cc(C(C)(C)C)c2cccnc2c1O` (stereo not given), for which the growth is -13.7% (active).

With `NC(N)=Nc1ccc(Oc2cccc(NC(N)=Nc3ccc(I)cc3F)c2)cc1`, the growth was 67.4%.

Take `O=C1Nc2cc(Cl)ccc2/C1=C\c1ccc(OCc2ccc(Br)cc2F)cc1`: the growth was 66.2%.

For the molecule `COC1CCN(Cc2ccc3c(NNC(=O)c4cnccn4)nc4cc(F)ccc4n23)C1` (stereo not given), the growth is -19.4% (active).

With `CN1CCN(Cc2ccc(NC(=O)c3cncc(C#Cc4cnc5ccc(NCCO)nn45)c3)cc2C(F)(F)F)CC1`, the growth was -12.1% (active).

On to `COc1ccccc1Cn1cc(C#N)c(N)c1C(=O)c1ccc(Br)cc1`, for which the growth was 92.8%.

As to `COc1ccc(/C=N/Nc2nc(Nc3ccccc3)nc(Nc3ccc(S(N)(=O)=O)cc3)n2)cc1`, the growth is 83.8%.

With `CC(C)[C@H]1c2[nH]c3ccccc3c2C[C@H]2C(=O)N(CCCCCCC(=O)NO)CC(=O)N12`, the growth is 96.1%.

With `CN1CCN(Cc2ccc(NC(=O)c3cncc(C#Cc4cnc5ccc(OCC(F)F)nn45)c3)cc2C(F)(F)F)CC1`, the growth is -52.2% (active).

As for `NC(=O)N1N=C(c2cc3ccccc3oc2=O)CC1c1cn(-c2ccccc2)nc1-c1ccc(Cl)cc1` (stereo not given), the growth was 47%.

On to `C#CCC#CCN1CCC[C@H]1C(=O)NCC(=O)OC`, for which the growth is 105%.

Take `Cc1ccc(NC(=O)N[C@@H](Cc2cc(F)cc(F)c2)C(=O)NC2C(=O)N3CCC[C@H]3C(=O)N3CCCC[C@H]3C(=O)N[C@@H](C)C(=O)N3C[C@H](C)C[C@H]3C(=O)O[C@H]2C)c(F)c1` (stereo not given in full): the growth was 13.4%.

On to `Oc1ccc(CSc2nnc(-c3ccc(Br)cc3)o2)c2cccnc12`, for which the growth is 23%.

`CC1=C(C)C(=O)C(Nc2cccc(C(F)(F)F)c2)=C(Cl)C1=O`: the growth was 38.5%.

Consider `COc1ccccc1-n1cc(C#N)c(N)c1C(=O)c1ccc(C)cc1`, for which the growth is 56.7%.

Regarding `NC(=O)n1c(=O)n(-c2cccc(C(F)(F)F)c2)c(=O)c2cc(-c3ccc(F)cc3F)ccc21`, the growth was -49.4% (active).

Turning to `Cn1cc(-c2nnc(N)nc2-c2c[nH]c3ccc(F)cc23)c2cc(Br)ccc21`, the growth was -20.7% (active).

With `N[C@@H](Cc1cn(-c2ccnc3ccccc23)nn1)C(=O)O`, the growth is 110%.

In the case of `CC(C)(C)Nc1nc2c(OCCc3ccccc3)cccn2c1-c1ccc(O)cc1`, the growth was -9.89% (active).

As to `COc1cc(/C=C2\C(=O)Nc3cc(Cl)ccc32)ccc1OCc1ccc(F)cc1`, the growth is 120%.

With `CN1CCN(c2ccc(Nc3nc(NCCNS(=O)(=O)c4ccc(Cl)cc4)c4sccc4n3)cc2)CC1`, the growth is 80.1%.

As to `Clc1ccc2c(NCCCn3ccnc3)c3oc4ccccc4c3nc2c1`, the growth is 40.4%.

For `COc1cc2oc(-c3cccc(NC(=O)c4cc(N)ccc4Cl)c3)cc(=O)c2c(OC)c1OC`, the growth was 99.7%.

For `Cc1nc(-c2cc3ccccc3oc2=O)ccc1C(=O)/C=C/c1ccc(N2CCOCC2)cc1`, the growth was 38.7%.
